The text below walks through data of PubChem BioAssay AID602340 (Broad Institute, 2012).

Hit rate of the full screen: of about 330,000 compounds, about 2,600 (0.79%) were called active. Many of the other results were omitted from the sample, so actives are more common in it than they were. Values without a mark were called inactive.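 How the source made its calls: active means mean ATP rescue above about 67%, or every replicate alone reaching that limit (limit read from the data, passing the limit was not always enough); inconclusive means no clear call, values can overlap the other calls; inactive means mean under the limit and some replicate under it.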

A short description of the test: suppressors of statin myotoxicity in C2C12 myotubes, primary screen, cell-based, single point, plate reader (AID 602340).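 Further: myotubes were challenged with 10 µM simvastatin during compound exposure.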 Particulars: C2C12 myotubes + simvastatin, ATP luminescence, 48 h; at 7.49 µM; active compounds read high; scaled: DMSO 0, geranylgeraniol control 100.
Turning to `C[C@@H]1CN([C@H](C)CO)S(=O)(=O)c2ccc(C#C[C@@H](C)O)cc2O[C@H]1CN(C)CC1CC1`, the rescue of ATP level is -38.8%. With `CC=Cc1ccc2n(c1=O)C[C@@H]1[C@@H](CO)[C@H](C(=O)N3CCc4ccccc4C3)N(C(=O)C3CCC3)[C@H]21` (mixture of isomers) the figure was 17.5%. The same measure for `CNC(=O)C[C@@H]1CC[C@@H]2[C@@H](COc3ccc(NC(=O)Nc4ccccc4OC)cc3C(=O)N2C)O1`: 10.7%; for `CCCC(=O)Nc1ccc2c(c1)C(=O)N(C)C[C@@H](OC)[C@@H](C)CN(Cc1cncnc1)[C@@H](C)CO2`: -0.178%. On to `CN1CCN(CCCNC(=O)c2ccc(/C=C3\Oc4ccccc4N(Cc4ccc(Cl)cc4)C3=O)cc2)CC1`, for which the rescue of ATP level is 88.6% (active). In the case of `CCCNC(=O)[C@@H]1[C@@H](CO)[C@@H]2Cn3c(ccc(-c4ccccc4F)c3=O)[C@H]1N2CC1CC1`, the rescue of ATP level is -5.23%.

For `COc1ccc2[nH]c(=O)c(CN(CC3CCCO3)C(=O)Nc3ccccc3)cc2c1` (stereo not drawn), the rescue of ATP level is -11.6%.

`Cc1ccc2nc(Nc3ccccc3O)nc(-c3ccccc3)c2c1`: the rescue of ATP level is 134% (active).

Regarding `O=C(Nc1ccccc1F)N1C[C@H]2[C@@H](c3ccccc31)[C@H](CO)N2C(=O)c1ccccn1`, the rescue of ATP level was 45.1%. Take `COc1ccc(NC(=O)Nc2ccc3c(c2)C(=O)N([C@@H](C)CO)C[C@H](C)[C@H](CN(C)C(=O)Nc2ccccc2)OCCCC[C@@H](C)O3)cc1`: the rescue of ATP level was 0.523%. `CC(C)NC(=O)Nc1ccc2c(c1)CC(=O)N([C@@H](C)CO)C[C@@H](C)[C@@H](CN(C)S(=O)(=O)c1ccccc1)O2`: the rescue of ATP level is -17%. Regarding `COc1ccccc1-c1cn(CC[C@H]2CC[C@@H](NC(=O)Cc3ccccn3)[C@@H](CO)O2)nn1`, the rescue of ATP level is 5.82%.

For `O=C(CSc1nc(-c2ccco2)cc(C(F)(F)F)n1)N1CCc2ccccc2C1`, the rescue of ATP level was 2.99%. Regarding `Cn1c(N)c(C(=O)COC(=O)COc2ccc(Cl)cc2)c(=O)n(C)c1=O`, the rescue of ATP level was 9.73%. The same measure for `C[C@@H]1CCCCO[C@@H](CN(C)Cc2ccc3c(c2)OCO3)[C@H](C)CN([C@@H](C)CO)C(=O)c2cc(NS(C)(=O)=O)ccc2O1`: -0.957%.

On to `CC1CCN(c2nc3c(c(=O)[nH]c(=O)n3C)n2CCCc2ccccc2)CC1`, for which the rescue of ATP level is 144% (active). Consider `Cc1ccccc1S(=O)(=O)Nc1ccc2c(c1)C(=O)N(C)[C@H]1CC[C@@H](CC(=O)O)O[C@H]1CO2`, for which the rescue of ATP level is 10.2%. As to `CCCNC(=O)N[C@@H]1C=C[C@H](CC(=O)NC2CCC2)O[C@H]1CO`, the rescue of ATP level is 1.32%. With `CCN1C(=O)N[C@@H](c2ccccc2)C(C(=O)OC)=C1C` the figure was -1.21%. For the compound `CCCN1C2CCCC1CC(NC(=O)c1cccc(OC)c1)C2` (stereo not drawn), the rescue of ATP level is -3.95%. Turning to `CNC[C@H]1Oc2cc(-c3cccnc3)ccc2S(=O)(=O)N([C@@H](C)CO)C[C@H]1C`, the rescue of ATP level is -14.4%. On to `CC(C)NC(=O)N(C)C[C@H]1Oc2ccc(N(C)C)cc2C(=O)N([C@@H](C)CO)C[C@H]1C`, for which the rescue of ATP level was 70.4% (active). Turning to `C/C=C/c1ccc2c(c1)O[C@@H](CN(C)C(=O)c1ccncc1)[C@@H](C)CN([C@H](C)CO)S2(=O)=O`, the rescue of ATP level was -3.45%. With `O=C(/C=C/Sc1ncn[nH]1)c1ccc(Cl)cc1` the figure was 122% (active); with `CCOC(=O)C1CCN(C(=O)COc2cccc3ccccc23)CC1`, -0.757%; with `CCCNC(=O)C[C@H]1CC[C@H]2[C@@H](COC[C@H](O)CN2C(=O)Nc2c(C)noc2C)O1`, 5.16%. Consider `C=CCNC(=O)c1cc2nc(C3CC3)cc(C(F)F)n2n1`, for which the rescue of ATP level was -17.9%. Take `O=C(N[C@@H]1CC[C@H](CCn2cc(-c3ccccn3)nn2)O[C@@H]1CO)c1ccccc1`: the rescue of ATP level was 0.826%. Turning to `C[C@@H](NC(=O)C[C@@H]1CC[C@H](NC(=O)Cc2ccccn2)[C@H](CO)O1)c1ccccc1`, the rescue of ATP level is 4.66%. In the case of `CC(C)NC(=O)N(C)C[C@@H]1Oc2ccc(N(C)C)cc2C(=O)N([C@@H](C)CO)C[C@H]1C`, the rescue of ATP level is -49%. For the compound `C[C@@H]1CN([C@@H](C)CO)C(=O)c2cc(C#CC3CC3)cnc2O[C@@H]1CN(C)C(=O)Cc1ccccn1`, the rescue of ATP level was 13.5%. Take `C[C@H](CO)N1C[C@H](C)[C@H](CN(C)Cc2ccc(C(F)(F)F)cc2)Oc2ccc(NC(=O)CCCCCC(=O)Nc3ccccc3N)cc2CC1=O`: the rescue of ATP level is 183% (active). For the compound `C[C@@H]1CCCCO[C@@H](CN(C)Cc2ccc(Cl)c(Cl)c2)[C@H](C)CN([C@@H](C)CO)C(=O)c2cc(NS(C)(=O)=O)ccc2O1`, the rescue of ATP level was 98% (active). The same measure for `CO[C@H]1CN(C)C(=O)c2ccc(NC(=O)C3CCC3)cc2OC[C@@H](C)N(Cc2ccccn2)C[C@H]1C`: 9.17%; for `CCN1CCN(CCCCOc2ccccc2F)CC1`: 12.7%; for `C[C@@H]1CN([C@@H](C)CO)C(=O)c2cccc(NS(=O)(=O)c3cn(C)cn3)c2O[C@@H]1CN(C)Cc1ccc(Cl)c(Cl)c1`: -13.1%. On to `Cc1ccc(S(=O)(=O)N(CC(O)CN2CCCCC2)c2cccc([N+](=O)[O-])c2)cc1` (stereo not drawn), for which the rescue of ATP level is 5.45%.

On to `CCNC(=O)C[C@@H]1C=C[C@@H](NC(=O)C2CCOCC2)[C@@H](CO)O1`, for which the rescue of ATP level is -1.82%.

Consider `CCCN1[C@H](C(=O)N[C@H](C)c2ccccc2)[C@@H](CO)[C@@H]2Cn3c(ccc(-c4cccc(F)c4)c3=O)[C@@H]21`, for which the rescue of ATP level was 25.4%.

`CCCNC(=O)Nc1ccc2c(c1)OC[C@@H](C)N(C(=O)c1ccccc1F)C[C@H](C)[C@@H](OC)CN(C)C2=O`: the rescue of ATP level is -10.8%. In the case of `O=C(C1CCCN(S(=O)(=O)c2ccccc2)C1)N1CCN(c2ccc(F)cc2)CC1` (stereo not drawn), the rescue of ATP level was -8.18%. With `C[C@H]1CN([C@@H](C)CO)C(=O)c2cc(C#CC3CCCCC3)cnc2O[C@@H]1CN(C)C(=O)Cc1ccccn1` the figure was 16.9%. For the compound `C[C@@H]1CCCCO[C@H](CN(C)S(=O)(=O)c2cn(C)cn2)[C@H](C)CN([C@@H](C)CO)C(=O)c2cc(NC(=O)Nc3ccc(C(F)(F)F)cc3)ccc2O1`, the rescue of ATP level is 0.993%. `NC(=O)c1ncc(C(F)(F)F)cc1Oc1ccc(F)cc1`: the rescue of ATP level is 162% (active). As to `C[C@H]1CN([C@@H](C)CO)S(=O)(=O)c2ccc(C#CC3CCCC3)cc2O[C@@H]1CN(C)C(=O)c1cccc(F)c1`, the rescue of ATP level was -41%. On to `C[C@@H]1CN([C@H](C)CO)C(=O)c2cc(C#CC3CC3)cnc2O[C@@H]1CN(C)Cc1cccc(C(=O)O)c1`, for which the rescue of ATP level is -0.6%. Regarding `Cc1ccc(C(=O)NNC(=O)CSc2nnc3ccccn23)cc1`, the rescue of ATP level is 0.262%. As to `C[C@H]1CN([C@@H](C)CO)C(=O)c2cccc(NC(=O)Nc3ccc(C(F)(F)F)cc3)c2O[C@H]1CN(C)C(=O)NC1CCCCC1`, the rescue of ATP level is -25.5%. For the compound `COC(=O)C1=C(C)N(C)C(C)=C(C(=O)OC)C1c1cccc(Br)c1`, the rescue of ATP level was 89.2% (active).

As to `COCCOCCn1cnc2ccccc21`, the rescue of ATP level is 14.6%. In the case of `O=C(C[C@@H]1C[C@@H]2c3cc(NC(=O)Nc4ccccc4F)ccc3O[C@@H]2[C@@H](CO)O1)NCCc1ccccc1`, the rescue of ATP level is -4.6%.

For `CO[C@@H]1CN(C)C(=O)c2cc(NC(C)=O)ccc2OC[C@H](C)N(CC2CCCCC2)C[C@@H]1C`, the rescue of ATP level was -13.7%. As for `C[C@H](CO)N1C[C@H](C)[C@@H](CN(C)C(=O)Nc2ccccc2)Oc2ccc(N(C)C)cc2C1=O`, the rescue of ATP level was 4.49%. `O=S(=O)(Cc1ccccc1)NCC[C@@H]1CC[C@@H](NS(=O)(=O)c2ccccc2)[C@@H](CO)O1`: the rescue of ATP level is 1.31%. For the compound `Cc1cccc(N(CC(O)CN(C)C)S(=O)(=O)c2ccccc2)c1` (stereo not drawn), the rescue of ATP level was -10.1%. As for `COc1ccccc1-c1cnc2c(c1)C(=O)N([C@H](C)CO)C[C@@H](C)[C@@H](CN(C)Cc1ccncc1)O2`, the rescue of ATP level is 41.2%. The same measure for `CCOC(=O)c1ccn(-c2nc(-c3ccco3)cc(C(F)(F)F)n2)n1`: 122% (active); for `C=CCN(C(=O)Nc1ccc2c(c1)nc(C)n2C)c1ccccc1`: -0.158%. `COc1ccc(CN(C)C[C@H]2OCc3cn(nn3)CCCC(=O)N([C@@H](C)CO)C[C@@H]2C)cc1`: the rescue of ATP level is 11.6%. Regarding `O=S(=O)(c1ccccc1)N(CC(O)CN1CCCCC1)c1ccccc1` (stereo not drawn), the rescue of ATP level was 152% (active). The same measure for `CC1(C)Cc2c(C#N)c(SCc3nc4ccccc4[nH]3)nc(N3CCOCC3)c2CO1`: -43.7%; for `O=C(Nc1nnc(Cc2ccc(Cl)cc2)s1)c1cccnc1`: 0.36%; for `CCC(CC)c1nnc(NS(=O)(=O)Cc2ccccc2)s1`: 117% (active). `O=C(NCC[C@H]1CC[C@H](NS(=O)(=O)c2cccc(F)c2)[C@H](CO)O1)C1CCCCC1`: the rescue of ATP level was 0.841%. In the case of `Cc1ccc(O)c(CNc2nc3ccccc3[nH]2)c1`, the rescue of ATP level is 2.19%. `CCC(=O)Nc1ccccc1N1CCN(S(C)(=O)=O)CC1`: the rescue of ATP level is 5.38%. For `CC(=NNC(=O)c1ccc2nc[nH]c2c1)c1ccc(Br)cc1`, the rescue of ATP level is -6.54%. With `COc1ccc(S(=O)(=O)N/N=C\c2ccc(OC)c(COc3ccc(C)cc3[N+](=O)[O-])c2)cc1`, the rescue of ATP level is 99.4% (active). For the compound `CC(C)NC(=O)N(C)C[C@@H]1Oc2ncc(-c3ccc(C(=O)N(C)C)cc3)cc2C(=O)N([C@H](C)CO)C[C@H]1C`, the rescue of ATP level was -0.478%. In the case of `O=C(Nc1cccc(Cl)c1)N[C@H]1CC[C@H](CCNC(=O)C2CCOCC2)O[C@H]1CO`, the rescue of ATP level is -25.3%. Turning to `Cc1ccc(S(=O)(=O)Nc2ccc3c(c2)CC(=O)N([C@H](C)CO)C[C@@H](C)[C@H](CN(C)Cc2ccc(C(F)(F)F)cc2)O3)cc1`, the rescue of ATP level is 110% (active). In the case of `CC=CCn1c(SCCCc2ccccc2)nc2c1c(=O)[nH]c(=O)n2C`, the rescue of ATP level was 1.54%.

Take `O=C(N[C@@H]1CC[C@@H](CCNS(=O)(=O)Cc2ccccc2)O[C@@H]1CO)c1ccccc1F`: the rescue of ATP level is -15%. Take `CC(C)Cn1c(SCC(=O)Nc2ccc(Cl)cc2F)nc(O)cc1=O`: the rescue of ATP level is 95.3% (active).

On to `NC(=O)Nc1ccc(C(=O)OCC(=O)NC2CCCc3ccccc32)cc1` (stereo not drawn), for which the rescue of ATP level was -1.62%. Regarding `COc1ccc(C)cc1NC(=O)NCc1ccccn1`, the rescue of ATP level is -3.96%.

Regarding `O=C(C[C@H]1C=C[C@H](NC(=O)CN2CCOCC2)[C@@H](CO)O1)NCc1cccc(F)c1`, the rescue of ATP level is -2.71%.

As to `CCOC(=O)Nc1ccc(NC(=O)OCC)cc1`, the rescue of ATP level is -0.0995%.
